Experimental findings from PubChem BioAssay are described below.

Each structure is given as a SMILES string. Measured potencies and affinities stand elsewhere. Records with an inconclusive call do not appear. Active and inactive are the calls of the source.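 The calls were made as follows, unless noted: active = fitted half-maximal concentration for viability loss no higher than twice the top valid dose, in every repeat run; inconclusive = repeat runs disagree, flat partial loss, or poor curve fit; inactive = the rest.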

One assay can be described thus: cytotoxicity in PAX8-dependent RMG-1 cells, dose response, cell-based, cherry-pick (AID 687029;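 active = signal drop whose fitted half-maximal concentration is at most twice the top valid dose, in every test run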;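 also: cells exposed to compound for 96 hours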). The following applies: RMG-1 viability, CellTiterGlo ATP luminescence, 96 h; series mostly up to 35 µM.
Turning to `O=C(CCN1C(=O)/C(=C/c2ccccc2Cl)SC1=S)Nc1ccccc1C(=O)O`, the outcome was inactive.

With `O=C(CSc1nc2ccccc2s1)NCCOc1ccccc1`, the call was inactive.

Turning to `COc1ccc(NC(=O)C[C@H]2C(=O)N(c3ccc(OC)cc3)C[C@@H]2C)cc1`, the call was inactive.

With `Nc1ncn([C@H]2C[C@H](O)[C@@H](CO)O2)c(=O)n1`, the call was inactive.

For `Cc1nn(CCO)c2nc(-c3cccs3)cc(C(F)(F)F)c12`, the molecule was classed as inactive.

For `Cc1cccc(C(=O)Oc2ccc(/C=N/NC(=O)c3ccccc3O)cc2)c1`, the call was inactive.

Consider `COc1ccccc1NC1=Nc2cccc3cccc1c23`, for which the result was inactive.

In the case of `O=C(/C=C/c1c(Cl)nc2ccccn12)Nc1ccc(F)cc1`, the call was inactive.

As for `CCOC(=O)C1(Cc2ccc(OC)cc2)CCN(C(=O)CN2CCCCC2=O)CC1`, the call was inactive.

For the molecule `Cc1cc(=O)oc2ccc(OC(=O)CN3C(=O)c4cccc([N+](=O)[O-])c4C3=O)cc12`, the result was inactive.

Turning to `Nc1ccc2c(c1)CC(=O)c1ccccc1S2`, the result was inactive.

Take `O=C(Cc1ccc(F)cc1)OCC(=O)N1CCN(S(=O)(=O)c2ccc(Cl)cc2)CC1`: the call was inactive.

Turning to `Cc1ccc(/C=N/NC(=O)c2ccccn2)o1`, the molecule was classed as inactive.

Regarding `CCCCC1Cc2[nH]c(=S)[nH]c(=O)c2C(c2ccc(F)cc2)O1` (centres undefined), the outcome was inactive.

On to `COc1ccc(C2CC(c3ccc(Br)cc3)=NN2C(=S)Nc2ccccc2)cc1` (centres undefined), for which the call was inactive.

`Nn1cnnc1N/N=C\c1ccc(-c2ccccc2[N+](=O)[O-])o1`: the call was inactive.

Take `COc1ccc(O)c(C(c2c(C)[nH][nH]c2=O)c2c(C)[nH][nH]c2=O)c1`: the call was inactive.

In the case of `COc1ccc(OCCNC(=O)/C=C/c2ccc([N+](=O)[O-])cc2)cc1`, the outcome was inactive.

As for `CCCCCCCCNC(=O)c1cnccn1`, the molecule was called inactive.

In the case of `CCNC(=O)C1(C)CCN(C(=O)c2ccccc2F)C1` (centres undefined), the molecule was called inactive.

With `COc1ccc(-c2cn(CC[C@@H]3CC[C@H](NC(=O)Cc4ccccn4)[C@@H](CO)O3)nn2)cc1`, the result was inactive.

As to `CC1CCN(CCOc2ccc(OCc3ccccc3)cc2)CC1`, the result was inactive.

The nature of another assay: cytotoxicity in IOSE-T80 ovarian epithelial cells, dose response, selectivity assay for PAX8 inhibitor project, cell-based, cherry-pick (AID 687032).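 Also: cells exposed to compound for 96 h before reading.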 The following applies: CellTiterGlo ATP luminescence, 96 h; series mostly up to 35 µM.
Take `O=C1c2cccc3c(O)ccc(c23)C(=O)N1c1ccc(Cl)cc1`: the result was inactive.

`CC(=O)Nc1ccc(C(=O)CSc2cc(C)c3cccc(C)c3n2)cc1`: the call was inactive.

On to `Fc1ccc(CSc2ccc(-c3ccco3)nn2)cc1`, for which the outcome was inactive.

Take `Cc1cccc(OCc2nc(-c3cccnc3)no2)c1`: the molecule was called inactive.

Regarding `O=[N+]([O-])c1ccc2nc(SCc3cn4ccccc4n3)[nH]c2c1`, the molecule was called inactive.

With `COc1ccc2oc(C)c(C(=O)c3ccc([N+](=O)[O-])cc3)c2c1`, the call was inactive.

Regarding `O=C(/C=C/c1ccco1)Nc1nc(-c2ccccc2)cs1`, the call was inactive.

Regarding `CCCCC(=O)N1CCN(c2ccc(OC)cc2[N+](=O)[O-])CC1`, the outcome was inactive.

With `O=C(CSc1cccc[n+]1[O-])Nc1cc(S(=O)(=O)N2CCOCC2)ccc1N1CCOCC1`, the molecule was classed as inactive.

In the case of `CCN(C(=O)COC(=O)c1ccc(S(=O)(=O)N2CCCc3ccccc32)cc1)C1CCS(=O)(=O)C1` (centres undefined), the molecule was classed as inactive.

As for `O=C(CSc1nc2ccccc2s1)NCCOc1ccccc1`, the call was inactive.

With `Cc1nn(CCO)c2nc(-c3cccs3)cc(C(F)(F)F)c12`, the molecule was classed as inactive.

On to `Cc1cccc(C(=O)Oc2ccc(/C=N/NC(=O)c3ccccc3O)cc2)c1`, for which the molecule was called inactive.

Consider `COc1ccccc1NC1=Nc2cccc3cccc1c23`, for which the call was inactive.

Consider `O=C(/C=C/c1c(Cl)nc2ccccn12)Nc1ccc(F)cc1`, for which the molecule was called inactive.

For `CCOC(=O)C1(Cc2ccc(OC)cc2)CCN(C(=O)CN2CCCCC2=O)CC1`, the call was inactive.

Turning to `Cc1cc(=O)oc2ccc(OC(=O)CN3C(=O)c4cccc([N+](=O)[O-])c4C3=O)cc12`, the molecule was called inactive.

With `Cc1ccc(/C=N/NC(=O)c2ccccn2)o1`, the outcome was inactive.

As for `COc1ccc(C2CC(c3ccc(Br)cc3)=NN2C(=S)Nc2ccccc2)cc1` (centres undefined), the molecule was classed as inactive.

Take `COc1ccc(O)c(C(c2c(C)[nH][nH]c2=O)c2c(C)[nH][nH]c2=O)c1`: the molecule was classed as inactive.

Consider `COc1ccc(-c2cn(CC[C@@H]3CC[C@H](NC(=O)Cc4ccccn4)[C@@H](CO)O3)nn2)cc1`, for which the molecule was classed as inactive.

Take `CC1CCN(CCOc2ccc(OCc3ccccc3)cc2)CC1`: the result was inactive.
